Records with an inconclusive call do not appear. Activity calls are given as the source filed them. Calls follow the shape of the dose curve; as a rule, active = well fitted cell-killing curve with a large enough effect; inconclusive = small, poorly fitted or top-dose-only effect, or effect the other way; inactive = no such curve, though single readings can be large or run the other way.
Potency is read from the fitted curve at half-maximal effect.

The nature of this test: Viability qHTS for spleen associated tyrosine kinase inhibitor (SYKi) drug resistant MV4-11 cells (AID 1963824). Also: nearly all actives have a fitted effect of over 35% in size. The note with it: SYKi-resistant MV4-11 viability, CellTiter-Glo, 72 h; series mostly up to 45 µM; viability, % of control: at the top concentration. Summed up: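 SYK-inhibitor-resistant MV4-11 AML cells were seeded at 500 per well onto compound and cultured 72 hours (37 °C, 5% CO2). CellTiter-Glo was then added, and after 10 min at room temperature, luminescence gave viability.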
(In qHTS, concentration-response curves come from the screen itself.)
For `CCN(CC)CCNC(=O)c1c(C)[nH]c(/C=C2\C(=O)Nc3ccc(Cl)cc32)c1C`, the Potency is 0.0146 µM (active).
Consider `COC(=O)C1=CO[C@@H](O[C@@H]2O[C@H](CO)[C@@H](O)[C@H](O)[C@H]2O)[C@@H]2C(CO)=CC[C@]12O`, for which the “viability, % of control” value was 97.3% [at 17.3 µM] (inactive).
`CC(C)c1cc(-c2ccc(F)c3ccccc23)nc(N)n1`: the Potency was 5.17 µM (active).
Same read-out and setting: to `O=C1NC(=O)/C(=C\c2ccc3c(c2)OC(F)(F)O3)S1` belongs 14.6 µM (active).
Still for that read-out and setting: to `C/C=C(/C)C(=O)O[C@H]1[C@H](OC(=O)/C(C)=C\C)[C@@]23C(CC1(C)C)[C@]1(CCC4[C@@]5(C)CC[C@H](O[C@@H]6O[C@H](C(=O)O)[C@@H](O)[C@H](O[C@@H]7O[C@H](CO)[C@H](O)[C@H](O)[C@H]7O[C@@H]7O[C@@H](C)[C@H](O)[C@@H](O)[C@H]7O[C@@H]7OC[C@@H](O)[C@H](O)[C@H]7O)[C@H]6O[C@@H]6O[C@H](CO)[C@H](O)[C@H](O)[C@H]6O)C(C)(C)C5CC[C@@]4(C)[C@]1(C)C[C@H]2O)O[C@H]3O` (stereo partly drawn) belongs 0.776 µM (active).
Still for that read-out and setting: to `C=C1C(=O)O[C@@H]2CC(C)=C([C@@H](C)CCCO)[C@@H](OC(=O)C(C)C)[C@H]12` belongs 4.04 µM (active); to `COc1c2cc(c(O)c1OC)CCCCC(O)CCc1ccc(O)c-2c1` (stereo not drawn), 14.3 µM (active).
`CC1=COC(OC2OC(CO)C(O)C(O)C2O)C2C(CO)CC(OC(=O)/C=C/c3ccc(O)cc3)C12` (stereo not drawn): the “viability, % of control” value was 105% [at 17.3 µM] (inactive).
Regarding `Cc1ccccc1NC(=O)Nc1ccc(CC(=O)N(C)[C@@H](CC(C)C)C(=O)NCC[C@H](NC(=O)[C@@H]2CCCN2S(=O)(=O)c2cc(Cl)cc(Cl)c2)C(=O)O)cc1`, the “viability, % of control” value was 93.9% [at 17.3 µM] (inactive).
As for `CC1(C)CC[C@]2(C(=O)O[C@@H]3O[C@H](CO)[C@@H](O)[C@H](O)[C@H]3O)CC[C@]3(C)C(=CCC4[C@@]5(C)C[C@@H](O)[C@H](O)[C@@](C)(CO)C5[C@H](O)C[C@]43C)C2C1` (stereo partly drawn), the “viability, % of control” value was 87.9% [at 17.3 µM] (inactive).
`Cc1cc(Nc2nc(-c3ccccc3)nc3ccccc23)n[nH]1`: the Potency was 0.366 µM (active).
Regarding `C/C=C1\[C@H](O[C@@H]2O[C@H](CO)[C@@H](O)[C@H](O)[C@H]2O)OC=C(C(=O)OC)[C@H]1CC(=O)OC[C@H]1O[C@@H](OCCc2ccc(O)cc2)[C@H](O)[C@@H](O)[C@@H]1O`, the “viability, % of control” value was 81.4% [at 17.3 µM] (inactive).
Take `CCOc1ccc(-n2c(C(C)N(Cc3cccnc3)C(=O)Cc3ccc(F)c(C(F)(F)F)c3)nc3ncccc3c2=O)cc1` (stereo not drawn): the Potency is 16.4 µM (active).
Same read-out and setting: to `COC1CC/C=C(\C)C(=O)Nc2cc(O)cc(c2)CC(C)CC(OC)C(O)C(C)/C=C(\C)C1OC(N)=O` (stereo not drawn) belongs 0.632 µM (active); to `CC(C)S(=O)(=O)Nc1ccc(F)c(C(=O)c2c[nH]c3ncc(-c4cccnc4)cc23)c1F`, 2.91 µM (active).
In the case of `CC(C)CC(=O)n1cc(C(N)=O)c(=O)cc1C(O)c1ccccc1` (stereo not drawn), the “viability, % of control” value is 84.5% (inactive).
In the case of `Cc1cc(N)c2ccccc2[n+]1CCCCCCCCCC[n+]1c(C)cc(N)c2ccccc21`, the Potency was 0.58 µM (active).
Consider `O=C1NC(=O)/C(=C\c2ccc(-c3ccc(F)cc3O)o2)S1`, for which the Potency was 11.6 µM (active).
The same measure, in the same setting: then `Cn1c(=O)n(-c2ccc(C(C)(C)C#N)cc2)c2c3cc(C#Cc4cccnc4)ccc3ncc21`, with 0.0447 µM (active).
Regarding `C[C@]1(C(=O)Nc2ccc(F)nc2)CCCN1c1nc(Nc2cc(C3CC3)[nH]n2)c2cccn2n1`, the Potency was 1.64 µM (active).
Same read-out and setting: to `COc1ccc(CN2CCN(C(=O)CCNC(=O)c3ccc(C(C)(C)C)cc3)CC2)cc1` belongs 9.2 µM (active).
As to `CC1OC(O[C@H]2[C@@H](O)C[C@@]3(C)C([C@H](O)C[C@]4(C)C3CC=C3C5CC(C)(C)CC[C@]5(C(=O)OC5OC(CO)C(O)C(O)C5OC5OCC(OC6OCC(OC7OCC(O)C(O)C7O)C(O)C6O)C(OC6OCC(O)(CO)C6O)C5O)CC[C@]34C)[C@]2(C)CO)C(O)C(O)C1O` (stereo partly drawn), the viability, % of control is 97% [at 9.25 µM] (inactive).
Regarding `C[C@@H]1O[C@@H](O[C@H]2[C@H](O[C@H]3CC[C@@]4(C)C(CC[C@]5(C)C4C=C[C@]46OC[C@@]7(CCC(C)(C)C[C@H]74)[C@@H](O)C[C@]65C)[C@]3(C)CO)O[C@H](CO)[C@@H](O)[C@@H]2O[C@@H]2O[C@H](CO)[C@@H](O[C@@H]3O[C@@H](C)[C@H](O)[C@@H](O)[C@H]3O)[C@H](O)[C@H]2O)[C@H](O)[C@H](O)[C@H]1O` (stereo partly drawn), the Potency is 4.37 µM (active).
For the molecule `CCC(C)C(=O)O[C@H]1[C@H](O)[C@@]2(COC(C)=O)C(CC1(C)C)C1=CCC3[C@@]4(C)CC[C@H](O[C@@H]5O[C@H](C(=O)O)[C@@H](O)[C@H](O)[C@H]5O)[C@@](C)(CO)C4CC[C@@]3(C)[C@]1(C)C[C@@H]2O` (stereo partly drawn), the Potency is 3.48 µM (active).
On the same count and under the same terms, then `Cc1c(CN2CCN(C(=O)C(C)O)CC2)sc2c(N3CCOCC3)nc(-c3cnc(N)nc3)nc12` (stereo not drawn), with 0.366 µM (active); and `CC(=O)Nc1cc(Oc2ccc3c(nc(Nc4ccc(F)cc4F)n3C)c2C)ccn1`, with 1.66 µM (active).
On the same count and under the same terms, to `C#C[C@]1(O)CC[C@H]2[C@@H]3CCC4=C/C(=N/O)CC[C@@H]4[C@H]3CC[C@@]21CC` belongs 25.9 µM (active); to `Cc1nc([C@](C)(O)CO)sc1-c1cnc(N)c(O[C@H](C)c2cc(F)ccc2-n2nccn2)c1`, 8.33 µM (active).

The values are drawn from PubChem BioAssay (NCATS).
